Where “and” joins values, the source holds several entries; their conditions need not be identical. Identical values can stand only once. Inconclusive results are not listed. Calls of active or inactive are those of the source. The call rests on the fitted dose curve; in most records, active means well fitted inhibition curve with a large enough effect; inconclusive means small, poorly fitted or top-dose-only effect; inactive means flat fitted curve, though single readings scatter.

Our source for the max response, outcome and Potency values is PubChem BioAssay (NCATS).
On the % scale 0 is the no-effect control and ±100 the full control effect; potency means the concentration at half of the fitted maximal effect.

The experiment concerns KB-3-1. Put plainly: Cytotoxic Profiling of Annotated Libraries Using Quantitative High-Throughput Screening (AID 1296008). Further: nearly all actives have a fitted effect of over 60% in size. The conditions noted are these: Five cell lines viability, CellTiter-Glo ATP luminescence, 48-72 h; max response: hits give low values. The text has this: Cell-based phenotypic screening is a commonly used approach to discover biological pathways, novel drug targets, chemical probes and high-quality hit-to-lead molecules. Many hits identified from high-throughput screening campaign are ruled out through a series of follow-up potency, selectivity/specificity, and cytotoxicity assays. Prioritization of molecules with little or no cytotoxicity for a more in-depth downstream evaluation influence the future direction of projects, so cytotoxicity profiling of the screening libraries at early stage is essential for increasing the likelihood of candidate success. […] For the annotated library, we also examined the primary targets and mechanistic pathways regularly associated with cell death. To our knowledge, this is the first study to use high-throughput screening to profile large libraries for cytotoxicity assessment in both normal and cancer cell lines. In summary, the results generated here constitutes a valuable resource for the scientific community and provides insight on identifying cytotoxic compounds with particular mechanisms of action, and prioritizing compounds with suitable cytotoxicity profile for further evaluation.
A pintool (Kalypsys) was used to transfer 23 nL of compound solution to the 1536-well assay plates. After 48 or 72 hr incubation at 37 degree Celsius, 5% CO2 and 95% humidity, 2.5 uL of CellTiter-Glo (Promega) was dispensed into each well using a dispenser (Aspect Automation, St. Paul, MN) with solenoid valves (Lee Valves, Westbrook CT). Plates were left at room temperature for 10 min before imaging the ATP-coupled luminescence using a ViewLux microplate imager (PerkinElmer, Waltham, MA).
(In ATP-based viability assays light output follows the ATP content of the culture.)
For `C#CC(C)(O)CC` (stereo not given), the max response was -2.82% (inactive). The same measure, in the same setting: then `N#CC1(N2CCCCC2)CCCCC1`, with 9.38% (inactive); and `O=Cc1ccco1`, with 3.99% (inactive); and `CCC1(c2ccccc2)C(=O)NC(=O)NC1=O`, with 3.43% (inactive).

For `Oc1ccc2c3c1O[C@H]1[C@H](N(CCCl)CCCl)CC[C@@]4(O)[C@@H](C2)N(CC2CC2)CC[C@]314`, the outcome was inactive.

Consider `CC1=C2C(=O)C3[C@@H](CC=C4C[C@@H](O)CC[C@@]43C)[C@@H]2CC[C@]12O[C@@H]1C[C@H](C)CN[C@H]1[C@H]2C` (stereo not given in full), for which the molecule was called inactive. As for `C=CC(C)(O)CC/C=C(\C)C(=O)O[C@H]1[C@H](O)[C@@H](CO)O[C@@H](OC(=O)[C@]23CCC(C)(C)CC2C2=CCC4[C@@]5(C)CC[C@H](O[C@@H]6O[C@H](CO[C@@H]7OC[C@H](O)[C@H](O)[C@H]7O[C@@H]7OC[C@@H](O)[C@H](O)[C@H]7O)[C@@H](O)[C@H](O)[C@H]6O)C(C)(C)C5CC[C@@]4(C)[C@]2(C)CC3)[C@@H]1OC1OC(C)C(O[C@@H]2OC[C@@H](O)[C@H](O[C@@H]3OC[C@@H](O)[C@H](O)[C@H]3O)[C@H]2O)C(O)C1O` (stereo not given in full), the max response is -0.269% (inactive). In the case of `C=CC(C)(C)c1[nH]c2cccc3c2c1C[C@@H]1[C@@H]3[C@@H](OC(C)=O)[C@H](C)CN1C`, the max response is 4.47% (inactive).

As to `CCNCC(O)c1cccc(O)c1` (stereo not given), the max response was 6.6% (inactive). Same read-out and setting: then `OC1(c2ccc(Cl)cc2)c2ccccc2C2=NCCN21` (stereo not given), with 7.32% (inactive).

`COC1=CC(=O)O[C@@H](/C=C/c2ccccc2)C1`: the result was inactive. On to `Cc1cccc(NC(=O)N[C@@H]2N=C(c3ccccc3)c3ccccc3N(C)C2=O)c1`, for which the max response was 9% (inactive). Consider `CC(=O)Oc1ccc2c3c1O[C@H]1[C@@H](OC(C)=O)C=C[C@H]4[C@@H](C2)N(C)CC[C@@]341`, for which the max response was -5% (inactive) and 2.33% (inactive). On the same count and under the same terms, to `CCC(=O)O[C@]1(c2ccccc2)CCN(C)C[C@H]1C` belongs -2.12% (inactive); to `C[C@@H]1[C@@H]2Cc3ccc(O)cc3[C@@]1(C)CCN2CC1CC1`, -3.25% (inactive); to `CN(C)CCc1c[nH]c2ccc(CN3CCN(C)S3(=O)=O)cc12`, -6.8% (inactive).

As for `CN1C(=O)c2ccccc2NC(=O)[C@]12O[C@@H]2c1ccccc1`, the max response was 8.97% (inactive).

Take `NCC(O)c1cccc(O)c1` (stereo not given): the max response is 1.34% (inactive). Same read-out and setting: to `C[C@H]1CC[C@]2(NC1)O[C@H]1C[C@H]3[C@@H]4CC[C@H]5C[C@@H](O)CC[C@]5(C)[C@H]4CC[C@]3(C)[C@H]1[C@@H]2C` belongs -2.2% (inactive); to `CNC(C)C(O)c1ccc(O)cc1` (stereo not given), -2.38% (inactive) and -4.74% (inactive); to `N#CC(C#N)=Cc1cc(O)c(O)c(O)c1`, -23.8% (inactive). Same read-out and setting: to `Cc1ccccc1-n1c(CF)nc2ccc(N)cc2c1=O` belongs -0.0685% (inactive); to `CC(C)=C1CC[C@]23CO[C@H](C2)[C@@](O)(C(=O)O)CCC13` (stereo not given in full), 4.44% (inactive); to `CN1CCCC1CCOC(c1cc2nccc(C(=O)O)c2[nH]1)c1ccccc1Cl` (stereo not given), 7.27% (inactive).

For the molecule `[H+].[H+].[Hg+2].[O-]B([O-])[O-].[c-]1ccccc1`, the Potency is 8.2 µM (active). As to `[O]=[Cd]`, the max response was -8.4% (inactive). On the same count and under the same terms, to `C[C@@]12C[C@@H](c3ccoc3)OC(=O)C1CC[C@]1(C)[C@H]2[C@H]2C=C[C@]1(O)C(=O)O2` (stereo not given in full) belongs 3.68% (inactive); to `OC[C@@H](O)[C@H]1O[C@@H]2O[C@@H](C(Cl)(Cl)Cl)O[C@@H]2[C@H]1O`, 1.39% (inactive). Take `CC(C)CCON=O`: the max response was 10.4% (inactive).

On to `O=c1c2ccccc2[se]n1-c1ccccc1`, for which the max response was -5.46% (inactive). On the same count and under the same terms, then `CC1(C)S[C@@H]2[C@H](N)C(=O)N2[C@H]1C(=O)O`, with -11.7% (inactive).

With `C[C@H]1C(=O)O[C@H]2[C@H](O)[C@]34C5OC(=O)[C@]3(O[C@@H]3OC(=O)[C@H](O)C34[C@H](C(C)(C)C)[C@H]5O)C12O` (stereo not given in full), the outcome was inactive. In the case of `C=C(CO)C(=O)O[C@H]1C/C(C)=C/CC/C(CO)=C/[C@H]2OC(=O)C(=C)[C@H]12`, the molecule was called inactive. For `CC(=O)[C@H]1CC[C@H]2[C@@H]3CC[C@@H]4C[C@H](O)CC[C@]4(C)[C@H]3CC[C@]12C`, the max response is 4.77% (inactive).

In the case of `C[C@@H]1C(=O)O[C@H]2[C@H](O)[C@@]34[C@@H]5OC(=O)[C@@]3(O[C@@H]3OC(=O)[C@@H](O)[C@@]34[C@H](C(C)(C)C)[C@H]5O)[C@@]12O`, the call was inactive. Regarding `O=C1CCCCC1CN1CCCCC1` (stereo not given), the max response is 4.12% (inactive). Still for that read-out and setting: then `CCC(N)Cc1c[nH]c2ccccc12` (stereo not given), with 3.31% (inactive) and -1.82% (inactive); and `NCC[C@H](O)C(=O)N[C@@H]1C[C@H](N)[C@@H](O[C@H]2O[C@H](CN)[C@@H](O)[C@H](O)[C@H]2N)[C@H](O[C@@H]2O[C@H](CO)[C@@H](O)[C@H]2O)[C@H]1O`, with 11% (inactive).

Consider `CCC1(C)CC(=O)NC(=O)C1`, for which the max response is 4.64% (inactive). Still for that read-out and setting: then `CC[C@H]1CN2CC[C@H]1C[C@H]2[C@H](O)c1ccnc2ccc(OC)cc12`, with 0.288% (inactive).
